HIF act: HIF pathway transcriptional activation; U2OS HRE-luciferase reporter, luminescence; normalized: DMSO 0%, desferrioxamine 100%; activation, % at 7.5 µM (by protocol); actives 0.32% (n = 300,000); AID 1910;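 active = mean activation of at least 10% of the iron chelator positive control signal, with at least half of replicates also reaching 10%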
GC-B act: GC-B (human) receptor activation; P20594; HEK293-GC-B cells, CNP EC30, cGMP TR-FRET; 0% at EC30 CNP, 100% saturating CNP; activation, % at 10 µM; actives 0.11% (n = 370,000); AID 1920062;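 active = activation at 10 µM reaching about 35% in either raw or pattern-adjusted values, limit read from the data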
GC-A act: GC-A (human) enzyme activation; AID 1671463; actives 0.14% (n = 370,000); P16066; activation, % at 10 µM; HEK293 GC-A cells, cGMP TR-FRET, EC30 ANP; 0% at EC30 ANP, 100% saturating ANP; in the data active = activation above about 40%
proKLK7 act: activators of human kallikrein-7 zymogen. activation, % at 7 µM. actives 0.9% (n = 370,000). P49862. purified proKLK7, EDANS-DABCYL substrate fluorescence; 100% is mature enzyme control, 0% vehicle;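 active = activation above the mean of all tested compounds plus 3 SD, computed per campaign excluding outliers beyond control limits, cut at about 13% in these data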
Target sequence (P49862 whole entry, looked up): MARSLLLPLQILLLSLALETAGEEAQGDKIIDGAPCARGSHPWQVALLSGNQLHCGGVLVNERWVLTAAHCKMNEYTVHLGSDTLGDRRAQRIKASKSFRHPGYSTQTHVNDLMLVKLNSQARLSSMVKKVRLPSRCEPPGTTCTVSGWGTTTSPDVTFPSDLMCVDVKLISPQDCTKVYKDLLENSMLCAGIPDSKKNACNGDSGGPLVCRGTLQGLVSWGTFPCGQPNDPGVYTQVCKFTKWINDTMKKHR
proKLK7 act conf: proKLK7 activation, confirmation. shares compounds with proKLK7 act. purified proKLK7, EDANS-DABCYL substrate fluorescence; scaled: vehicle 0, mature enzyme 100. activation, % at 7 µM. actives 68% (n = 3,200). AID 686949;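 active = activation, as change over the incubation, above the mean of all tested compounds plus 3 SD, cut at about 13% in these data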
EDANS interfere: counter-screen for kallikrein-7 activators: EDANS-DABCYL optical interference | shares compounds with proKLK7 act | AID 686952 | EDANS-DABCYL substrate fluorescence interference, no enzyme, 4 h; solvent 0%, active enzyme control 100% | activation, % at 7 µM | actives 80% (n = 3,200);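 active = activation above the all-compound mean plus 3 SD, ignoring values outside control-based bounds, cut at about 4.8% in these data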;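 also: value is the 4 h activation minus the activation read at time zero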
Starred values were filed as active, the others as inactive; . = no result given. Only some compounds are listed: those with a hit (about 1.3% of all), similar ones and a draw of the others.

SMILES | HIF act | GC-B act | GC-A act | proKLK7 act | proKLK7 act conf | EDANS interfere
CC(C)N1Cc2nnn(Cc3ccccc3)c2-c2cc(F)ccc2S1(=O)=O | . | -1.0 | -1.7 | -0.4 | . | .
Cc1cc(=O)n2ccccc2c1C#N | -0.3 | -2.4 | 3.4 | 48.2* | 70.5* | 70.5*
CCCCn1c(=S)[nH]c2ccc(N3CCOCC3)cc2c1=O | -0.1 | . | . | . | . | .
CC(=O)Oc1ccc2c3c(c(=O)oc2c1C)CCCC3 | -12.2 | 0.3 | 1.9 | 167.9* | 531.1* | 499.6*
CCCCn1c(=NC(=O)c2ccco2)c(C(=O)OCC)cc2c(=O)n3cccc(C)c3nc21 | 0.7 | -3.7 | 9.8 | 18.1* | 2.4 | -0.9
COC(=O)[C@]12C[C@H](CC(=O)NCc3ccc(C)o3)C(=O)N(Cc3ccco3)C1=C[C@H](C(C)C)O[C@@H]2C1CC1 | . | -6.4 | -1.9 | 0.3 | . | .
CC1S/C(=N/N=C2CCCCC2)NC1=O (stereo not given) | -0.1 | 0.5 | -2.2 | -1.0 | . | .
Cc1ccc(S(=O)(=O)NN2C(=O)c3ccccc3NC2c2ccccn2)cc1 (stereo not given) | -0.2 | -5.8 | -5.4 | 20.3* | 6.1 | 4.4*
CC1(C)Cc2c(c(N3CCOCC3)nc3sc4c(NN)ncnc4c23)CS1 | -1.4 | -3.3 | -25.6 | 0.4 | . | .
COc1cccc(-c2cc(C(=O)NC3CC3)c3ccccc3n2)c1 | 0.4 | 3.5 | 0.3 | 0.4 | . | .
O=C1c2ccccc2NC(c2ccccc2F)N1NS(=O)(=O)c1ccccc1 (stereo not given) | -0.2 | -8.6 | -5.0 | 19.0* | 6.2 | 6.8*
COC(=O)c1cc(=O)c2c(ccc3oc(=O)ccc32)[nH]1 | . | -4.6 | 3.4 | 171.6* | 220.0* | 220.1*
COc1cccc([C@H]2NC(=O)C/C=C/[C@@H](C)[C@@H](c3cccc(OC)c3)NC(=O)C/C=C/[C@H]2C)c1 | . | -8.0 | 3.0 | 0.5 | . | .
COc1ccc(-c2cc3ccc(OCC(C)=O)cc3oc2=O)cc1OC | 3.2 | -4.5 | 10.2 | -0.1 | . | .
Cc1ccc(-c2c(C(=O)N/N=C/c3ccc4c(c3)OCO4)nnn2-c2nonc2N)cc1 | 0.0 | -5.5 | -0.3 | 194.7* | 71.0* | 75.0*
COC(=O)COc1ccc2cc(-c3ccccc3)c(=O)oc2c1 | -0.6 | 11.1 | 43.0* | 102.3* | 68.1* | 66.4*
Nc1nn(-c2ccccc2)c(N)c1N=Nc1ccccc1F | 1.3 | -2.4 | 7.4 | -0.2 | . | .
Cc1c(O)c(CN(C)C)cc2c1oc(=O)c1ccccc12 | 0.7 | -5.0 | 5.2 | -0.1 | . | .
CNc1cncc(-c2cccc(O)c2)n1 | . | 1.3 | 1.4 | 37.4* | 35.1* | 36.4*
C[C@H]1[C@@H](NC(=O)c2ccc(Cl)c(C(F)(F)F)c2)CC[C@@]23CCCN2C(=O)CCC[C@@H]13 | . | -0.5 | -1.5 | . | . | .
Cc1c2cccn2cc[n+]1C | 0.3 | 1.8 | -0.8 | 17.6* | 31.9* | 26.8*
COCCn1c(C)nnc1SCC(=O)Nc1ccccc1[N+](=O)[O-] | 0.6 | 0.1 | -0.7 | 39.4* | 0.4 | 0.0
N/C(=N\C(=O)OCc1ccccc1)N(CC#CC1=CCCCC1)CC1CC1 | . | 7.1 | -2.2 | 0.0 | . | .
CCC(=O)N(Cc1ccccc1)c1ccccc1C(=O)Nc1cc(OC)ccc1OC | . | 0.4 | -7.2 | 0.5 | . | .
Clc1ccc2nc(N3CCNCC3)nc(-c3ccccc3)c2c1 | -0.7 | -11.2 | -46.0 | 16.1* | -5.9 | -9.1
SMILES | HIF act | GC-B act | GC-A act | proKLK7 act | proKLK7 act conf | EDANS interfere
CCOCCCn1c(=NC(=O)c2cccs2)c(C#N)cc2c(=O)n3ccccc3nc21 | 0.0 | -5.0 | 6.8 | 53.1* | -432.5 | -326.4
Cc1cc(=O)oc2cc(O)cc(O)c12 | . | -2.8 | 0.9 | 65.8* | 67.3* | 76.4*
O=C(Nc1ccccc1C(=O)NCc1ccco1)c1ccco1 | 0.0 | 1.8 | 0.0 | -0.6 | . | .
COCCCNC(=O)C[C@H]1C[C@H](C(=O)N2CCCCC2)[C@@]2(C)c3[nH]c4cc(-c5ccco5)ccc4c3CCN2C1=O | . | -1.9 | -5.2 | 170.0* | 87.9* | 114.1*
COc1cc2c(cc1OC)/C(=C/C(=O)N1CCOCC1)NC(C)(C)C2 | -0.2 | -2.8 | 3.9 | 60.0* | 9.7 | 13.1*
COc1cc(OC)c2ccc(=O)oc2c1 | . | 8.8 | 3.0 | 89.9* | 49.2* | 61.1*
CCCCc1cc(=O)oc2c3c(cc(OCC(=O)N4CCC[C@H]4C(=O)O)c12)OC(C)(C)CC3 | -0.2 | -2.1 | 2.8 | 52.6* | 57.0* | 62.4*
Cc1cccc(C)c1-n1nnnc1C1(C)Cn2nccc2C(=O)N1Cc1ccc(F)cc1 (stereo not given) | . | -2.9 | -1.0 | 0.5 | . | .
c1ccc(CNc2nc(-c3cccs3)nc3ccccc23)nc1 | 0.2 | -0.5 | 5.4 | 1.0 | . | .
C=CCN1[C@H](C#N)[C@@H](c2ccc(C#Cc3ccccc3OC)cc2)[C@H]1CO | . | 9.6 | 13.1 | 0.6 | . | .
COc1ccc(Nc2nc3c(C)cccc3cc2C#N)cc1 | 0.5 | -6.0 | -1.4 | 0.2 | . | .
COc1ccc(/C=C(\C#N)C(=O)NCc2ccccc2)cc1 | 0.1 | 2.8 | -1.2 | 38.1* | -187.0 | -240.7
COc1ccc2[nH]c3c(=S)nc[nH]c3c2c1 | 0.5 | 0.5 | 9.1 | 20.7* | 0.1 | 0.8
Cc1c(-c2cccc(NC(=O)c3cccs3)c2)nc2ncccn12 | -0.1 | 1.9 | 1.4 | 61.9* | 47.1* | 62.2*
c1ccc(NC2=Nc3cccc4cccc2c34)cc1 | 2.0 | -2.8 | -2.0 | 0.3 | . | .
Cc1nc2nc(-c3cccs3)cn2nc1C | 1.0 | -0.8 | 2.4 | 68.2* | 67.7* | 66.3*
CC(=O)Nc1ccc(NC(=O)CSc2nnc(-c3cccs3)o2)cc1 | . | -1.3 | -2.2 | 0.3 | . | .
CC1(C)CC(=O)C2=C(C1)NC1=C(C(=O)c3ccccc31)C2c1ccccc1 (stereo not given) | 0.0 | -18.6 | -40.8 | 0.2 | . | .

Bioassay records (PubChem BioAssay)
